# Bioassay records deposited in PubChem BioAssay by National Center for Advancing Translational Sciences (NCATS).
# Most compounds without a hit are left out; they make up all but 0.9% or so of the library.
# Fluorescein fluor = qHTS Assay for Spectroscopic Profiling in Fluorescein Spectral Region. Compound autofluorescence, 480/540 nm, fluorescein-equivalent; hits give high values. max fluorescein-equivalent concentration, M. 59,000 tested, 0.91% active; in the data active = max fluorescein-equivalent concentration above about 10 nM; inconclusive = between about 1.1 nM and that limit
#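 Values reflect compound autofluorescence, normalized to fluorescein on the same plate and reported at each tested concentration. Conditions: 100 mM Tris pH 8.0, room temperature, 15 min, excitation 480 nm, emission 540 nm.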
# Resorufin fluor = qHTS Assay for Spectroscopic Profiling in Resorufin Spectral Region; Compound fluorescence, resorufin region 547/598 nm, buffer; hits give high values; max dye-equivalent concentration, M; 59,000 tested, 0.04% active; AID 588, 2007
#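 Read-out: intrinsic compound fluorescence at ex 547/em 598 nm after 15 min at RT in pH 8.0 Tris (100 mM). Values expressed as resorufin-equivalent concentration from per-plate standard series.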
# Texas Red fluor = qHTS Assay for Spectroscopic Profiling in Texas Red Spectral Region. max dye-equivalent concentration, M. 59,000 tested, 0.06% active. Compound fluorescence, Texas Red channel, 547/618 nm; hits give high values. AID 587, 2007; in the data active = max dye-equivalent concentration above about 10 nM; inconclusive = between about 1.1 nM and that limit
#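 Pin-transferred compounds and Texas Red standards go into 100 mM Tris buffer, pH 8.0. After 15 min at room temperature, plates are imaged with 547/618 nm filters. Each value is a dye-equivalent concentration derived from the per-plate dye curve.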
# A647 fluor = qHTS Assay for Spectroscopic Profiling in A647 Spectral Region | AID 592, 2007 | max dye-equivalent concentration, M | 59,000 tested, under 10 active | Compound fluorescence, A647 channel (570/671 nm), Tris buffer;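 also: values scaled relative to a standard on each plate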
#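 Tris 100 mM pH 8.0; cpd + A647 stds pin-transferred; 15 min RT; CCD imager, ex 570/em 671. Output = A647-equivalent conc. per cpd conc.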
# A488 fluor = qHTS Assay for Spectroscopic Profiling in A488 Spectral Region. 59,000 tested, 0.1% active. AID 591, 2007. max dye equivalency, M. compound autofluorescence, A488 spectral region, dye equivalency; Compound Type: qHTS ECL - MLSMR
#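 Spectroscopic profiling in the A488 region: compounds in pH 8.0 Tris (100 mM), 15 min RT, CCD imaging with 480 nm excitation and 540 nm emission; responses normalized against A488 dye standards.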
# Rhodamine fluor = qHTS Assay for Spectroscopic Profiling in Rhodamine Spectral Region. 59,000 tested, 0.05% active. Rhodamine-region fluorescence, 547/598 nm, Tris buffer; hits give high values. max dye-equivalent concentration, M; in the data active = max dye-equivalent concentration above about 11 nM; inconclusive = between about 1.1 nM and that limit
#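 A six-point rhodamine series on each plate calibrates the signal. Compounds sit in 100 mM Tris (pH 8.0) for 15 min at ambient temperature before imaging through 547 nm/598 nm filters.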
# * = called active by the depositor; i = inactive; ? = inconclusive; ! = a repeat was not active. Unless noted, no rule for the calls is given here.
SMILES,Fluorescein fluor,Resorufin fluor,Texas Red fluor,A647 fluor,A488 fluor,Rhodamine fluor
CCOC(=O)C1CCN(c2nc3ccccc3nc2C(C#N)C(=O)OC(C)C)CC1 (stereo not given),1.3e-08M*,i,i,6.6e-09,i,i
COC(=O)N1CCC2(CCN(Cc3ccccc3)CC2)CC1,i,i,i,1e-09,i,i
FC(F)(F)c1nc2ncc(Cl)cc2[nH]1,i,i,i,3.6e-09,i,i
N#CC1=C(N)SC(N)=C(C#N)C1c1ccnc2ccccc12,?,i,i,4.4e-08,i,i
OC[C@@H]1NC[C@@H](O)[C@@H](O)[C@H]1O,i,i,i,1e-09,i,i
O=S(=O)(CCn1cccc1)CCn1cccc1,1e-08M*,i,i,1e-09,i,i
Cc1ccc2c(c1)c(C)c(C)n2CC(O)CN1CCOCC1 (stereo not given),1.4e-08M*,?,6.4e-08M*,3.9e-08,i,1.2e-08M*
COC(=O)c1ccc2c(c1)NC(=O)C(N1CCCC1)S2 (stereo not given),?,i,i,3.5e-08,i,i
C=CCn1c(=O)/c(=C/c2ccc(O)cc2)s/c1=C(/C#N)c1nnc2n1CCCCC2,9.4e-08M*,i,i,1.7e-08,?,i
O=C(NCc1ccc(F)cc1)C1CCN(C(=O)NCc2ccccc2)CC1,1e-08M*,i,i,1e-09,i,i
COc1cccc(NS(=O)(=O)c2ccc(S(=O)(=O)N3CCOCC3)cc2)c1,1.1e-08M*,i,i,4.6e-09,i,i
CCN(CC)c1ccc2cc(C(=O)Nc3ccccn3)c(=O)oc2c1,5.4e-07M*,i,i,4.3e-08,2.6e-08M*,i
COc1ccc(C2C=C(c3ccc(Br)s3)Nc3ncnn32)cc1OC (stereo not given),1.3e-06M*,i,i,1e-09,7.3e-08M*,i
CC[C@H](C)[C@@H]1O[C@]2(CC[C@@H]1C)C[C@H]1C[C@H](CC=C(C)[C@@H](O[C@H]3C[C@H](OC)[C@H](O[C@H]4C[C@H](OC)[C@H](O)[C@H](C)O4)[C@H](C)O3)[C@@H](C)C=CC=C3CO[C@@H]4[C@@H](O)C(C)=C[C@H](C(=O)O1)[C@@]34O)O2,i,i,i,1.2e-09,i,i
CN(C)S(=O)(=O)c1ccc2c(c1)/C(=C/c1cc3c([nH]1)CCCC3)C(=O)N2,1.9e-08M*,i,i,2.6e-08,i,i
CN(C)/C=c1\sc2c(C#N)cc(C(=O)c3ccc(Br)cc3)n2c1=O,8.1e-07M*,i,i,2.5e-08,4.3e-08M*,i
CCNc1ncc2nc(-c3ccccc3)c(=O)n(C)c2n1,i,i,i,1.5e-08,i,i
O=C(O)c1cc2c(cc1S(=O)(=O)O)[C@H]1[C@@H]([C@H]3[C@H]2[C@@]2(Cl)C(Cl)=C(Cl)[C@]3(Cl)C2(Cl)Cl)[C@]2(Cl)C(Cl)=C(Cl)[C@@]1(Cl)C2(Cl)Cl,?,i,i,6.9e-09,i,i
Cc1sc2nc(CSc3nc4ccccc4c(=O)n3CCCN3CCOCC3)[nH]c(=O)c2c1C,3.4e-08M*,i,i,1e-09,?,i
Cc1ccc(N2C(=O)c3cccc4c(N5CCN(C)CC5)ccc(c34)C2=O)c2cccnc12,2.6e-08M*,i,i,1e-09,?,i
C[C@@]12CC[C@@H]3[C@H](CCC4=CC(=O)CC[C@]43C)[C@@H]1CC[C@@H]2C(=O)COS(=O)(=O)c1ccc(Br)cc1,?,i,i,3.3e-08,i,i
CCOC(=O)C1=C(C)OC(N)=C(C#N)C1c1cc(OC)c2c(c1)OCO2 (stereo not given),?,i,i,7.1e-09,i,i
COc1cccc(NS(=O)(=O)c2ccc3c(c2)n(C)c(=O)c(=O)n3C)c1,i,i,i,1e-09,i,i
COc1ccccc1CN1CCC2(CC1)CCN(C(=O)c1ccncc1)CC2,1.1e-08M*,i,i,2.3e-09,i,i
CC1=CC(C#N)(C#N)C(C#N)(C#N)C(c2ccccc2)N1 (stereo not given),9.2e-08M*,2e-08M*,3.4e-08M*,1.7e-09,?,2.8e-08M*
N#Cc1c(N)sc(=S)c2c1CCCCC2,3.4e-08M*,i,i,1e-09,i,i
